These results are taken from ChEMBL document CHEMBL4513216, “Probing the Open Global Health Chemical Diversity Library for Multistage-Active Starting Points for Next-Generation Antimalarials” (ACS Infect Dis, 2020).

Out of some 69,000 compounds screened, about 8,600 (12%) showed an effect of 50% or more. Many of the other results were omitted from the sample, so strong results are more common in it than they were.

The subject of this test is Plasmodium berghei. Nature of the test: Screen against P. berghei liver stage (PbLuc), transformed with Luciferase, at 10uM. Particulars: tested at 10 uM. Type of test: functional, HepG2.
As to `COCC1CC2(CCN(CC3CC3)CC2)CN1Cc1ccccn1` (stereo not drawn), the INHIBITION is 13.1%.

In the case of `CS(=O)(=O)N[C@@H]1CN(C(=O)c2cnccn2)[C@@H]2CCCO[C@@H]21`, the INHIBITION is recorded as 26.4%.

As for `COCC(=O)N1CCCC1c1cccc(Cc2ccccc2F)n1` (stereo not drawn), the INHIBITION stood at 24.4%.

As for `CC(=O)Nc1nc2c(s1)C1(CCCC1)Nc1ccccc1S2`, the INHIBITION was determined as 41.2%.

`CC(NC1CCSCC1)c1ccccc1-n1cccn1` (stereo not drawn): the INHIBITION was -4.12%.

For the molecule `CNC(=O)[C@@H]1COC[C@H]2CN(C(=O)c3cccc(OC)c3)C[C@H]21`, the INHIBITION was 33.4%.

In the case of `COC(=O)CN1Cc2cc3c(cc2NCCC1=O)OCO3`, the INHIBITION is 41.1%.

Regarding `Cc1nsc(C(=O)NCCc2ccc(S(N)(=O)=O)cc2)n1`, the INHIBITION is 69.5%.

Regarding `CCOc1ccc(OCC)c(NCc2cc(C)on2)c1`, the INHIBITION turned out to be 71.2%.

As for `OC1(CN2CCC(Oc3cccnc3)CC2)CNCCOC1` (stereo not drawn), the INHIBITION was -16.8%.

As for `COc1ncccc1C(=O)N1CC[C@H]2C[C@@H](c3ccncn3)O[C@@H]2C1`, the INHIBITION is listed as -42.8%.

For `COC(=O)N1CC[C@@]2(O)CCCC[C@H]2[C@@H]1c1ccc2c(c1)OCO2`, the INHIBITION is given as 42.3%.

Regarding `NC(=O)NC(=O)CCN1CCCC1c1nc(C2CCCCC2)co1` (stereo not drawn), the INHIBITION is given as -5.33%.

As to `CC(C)CN1CCS(=O)(=O)[C@@H]2CCN(S(=O)(=O)C3CC3)CC[C@@H]21`, the INHIBITION was 12.1%.

Regarding `Cc1ccc(S(=O)(=O)NC(=O)C2(c3ccccc3)CCC2)c(C)c1`, the INHIBITION was 21.1%.

As for `COc1cccc(NC(=O)CN(C(C)C)C2CC2)c1`, the INHIBITION amounted to 20%.

In the case of `CC(=O)NC1CCCN(C(=O)NCc2cccnc2)C1` (stereo not drawn), the INHIBITION turned out to be -51.5%.

Turning to `CC(SCC(=O)NC(N)=O)c1ccccc1F` (stereo not drawn), the INHIBITION was 24.7%.

For `CCCc1noc(CNc2cc(C[S+](C)[O-])ccc2Cl)n1` (stereo not drawn), the INHIBITION was 30.9%.

With `COCCN1CCN(CC(O)c2cc(OC)ccc2OC)CC1` (stereo not drawn), the INHIBITION amounted to -94.3%.

As for `O=C(NCCN1CCOCC1)c1ccc(-c2ccccc2)[nH]c1=O`, the INHIBITION is given as -14.1%.

As for `O[C@H]1Cc2ccccc2[C@H]1n1ccnc1-c1cc2n(n1)CCNC2`, the INHIBITION worked out at 67.6%.

As to `O=C1CCC2(CCN(S(=O)(=O)c3ccccc3)CC2)N1CC1CC1`, the INHIBITION is given as -51.6%.

For `CCS(=O)(=O)NCC1Cn2nnc(-c3cccc(C)c3)c2CO1` (stereo not drawn), the INHIBITION came to 50.3%.

For the molecule `O=C1CCC(=O)c2oc3ccccc3c2N1`, the INHIBITION is -23%.

With `COCC(=O)NCc1ccc(-c2ccccc2C(=O)O)cn1`, the INHIBITION was found to be -26.7%.

Consider `Clc1cccc(C(CNc2ncccn2)N2CCOCC2)c1` (stereo not drawn), for which the INHIBITION is -14.5%.

As for `Cc1nc(N2CCOCC2)nc2c1CN(C(=O)C(C)C)CC2`, the INHIBITION was 5.04%.
